The target in this test is GST-Hu-p50 (Homo sapiens, UniProt P19838 7-356). Description: protein-binding microarray (PBM); PBM: ~300 nM protein, 6 mM HEPES pH 7.8, 80 mM KCl, 0.5 mM EDTA, 0.5 mM EGTA, 6% glycerol, 35 ng/ul poly-dIdC, 1% milk, 1 h, room temperature; Ap Aiptasia and Nv Nematostella (sea anemones) / Co Capsaspora / Aq Amphimedon (sponge) / Dm Drosophila / Hu human; RHD is the Rel homology domain; high values mean tight binding. As to conditions: dsDNA, one strand shown.
Chain of GST-Hu-p50 (P19838 7-356): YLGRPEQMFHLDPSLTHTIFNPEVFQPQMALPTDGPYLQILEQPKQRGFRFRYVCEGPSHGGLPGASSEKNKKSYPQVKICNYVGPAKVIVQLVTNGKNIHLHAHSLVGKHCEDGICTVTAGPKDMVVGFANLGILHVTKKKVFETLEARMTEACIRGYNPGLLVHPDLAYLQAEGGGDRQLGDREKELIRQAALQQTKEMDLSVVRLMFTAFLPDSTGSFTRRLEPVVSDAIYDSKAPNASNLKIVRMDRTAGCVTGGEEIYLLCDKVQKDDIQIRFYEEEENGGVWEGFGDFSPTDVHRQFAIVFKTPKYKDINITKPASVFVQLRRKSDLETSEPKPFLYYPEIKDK
In turn, “CCGATTAACATCACGGGATTTTCTGATGTTAATCGGGTCTTGATTCGCTTGACGCTGCTG” displayed a binding signal of 4 z-score.
“CCGATTAACATCAGGAATCCCACTGATGTTAATCGGGTCTTGATTCGCTTGACGCTGCTG” had a binding signal of 1.55 z-score.
“CCGATTAACATCAAAAAATTACCTGATGTTAATCGGGTCTTGATTCGCTTGACGCTGCTG” registered a binding signal of 4.27 z-score.
Under “CCGATTAACATCAGGAAACACCATGATGTTAATCGGGTCTTGATTCGCTTGACGCTGCTG” stands 1.95 z-score.
Consider “CCGATTAACATCACCCGAGTGCGTGATGTTAATCGGGTCTTGATTCGCTTGACGCTGCTG”, for which the binding signal stood at 1.1 z-score.
“CCGATTAACATCAATTTCCCGTATGATGTTAATCGGGTCTTGATTCGCTTGACGCTGCTG” returned a binding signal of 2.68 z-score.
With “CCGATTAACATCACATCTTCCCCTGATGTTAATCGGGTCTTGATTCGCTTGACGCTGCTG”, the binding signal was 4.51 z-score.
Turning to “CCGATTAACATCATGTCTATCGGTGATGTTAATCGGGTCTTGATTCGCTTGACGCTGCTG”, the binding signal came to 1.14 z-score.
Take “CCGATTAACATCACGGAAATTTATGATGTTAATCGGGTCTTGATTCGCTTGACGCTGCTG”: the binding signal was 1.44 z-score.
With “CCGATTAACATCACCCTTGGGAATGATGTTAATCGGGTCTTGATTCGCTTGACGCTGCTG”, the binding signal turned out to be 1.55 z-score.
As to “CCGATTAACATCAAAAATTTCCTTGATGTTAATCGGGTCTTGATTCGCTTGACGCTGCTG”, the binding signal is 1.32 z-score.
“CCGATTAACATCACCGGAAATCCTGATGTTAATCGGGTCTTGATTCGCTTGACGCTGCTG”: the binding signal was determined as 1.78 z-score.
The sequence “CCGATTAACATCAATTTTTGCCCTGATGTTAATCGGGTCTTGATTCGCTTGACGCTGCTG” gave a binding signal of 1.07 z-score.
For “CCGATTAACATCAAAATTTTCCTTGATGTTAATCGGGTCTTGATTCGCTTGACGCTGCTG”, the binding signal is 1.03 z-score.
Sequence “CCGATTAACATCAGGGGAACCTATGATGTTAATCGGGTCTTGATTCGCTTGACGCTGCTG” registered a binding signal of 4.74 z-score.
The figure for “CCGATTAACATCACTATTTTCCCTGATGTTAATCGGGTCTTGATTCGCTTGACGCTGCTG” is 3.18 z-score.
Consider “CCGATTAACATCAGGGCAAACCCTGATGTTAATCGGGTCTTGATTCGCTTGACGCTGCTG”, for which the binding signal is 1.57 z-score.
Sequence “CCGATTAACATCAGGAAGTTACCTGATGTTAATCGGGTCTTGATTCGCTTGACGCTGCTG” came in with a binding signal of 1.42 z-score.
The figure for “CCGATTAACATCAGGAACACCCCTGATGTTAATCGGGTCTTGATTCGCTTGACGCTGCTG” is 2.26 z-score; for “CCGATTAACATCAGGGGATTAAATGATGTTAATCGGGTCTTGATTCGCTTGACGCTGCTG” it is 4.87 z-score; for “CCGATTAACATCAACCAATCCCCTGATGTTAATCGGGTCTTGATTCGCTTGACGCTGCTG” it is 4.9 z-score.
Sequence “CCGATTAACATCAGGAAAGTCCATGATGTTAATCGGGTCTTGATTCGCTTGACGCTGCTG” showed a binding signal of 1.14 z-score.
The sequence “CCGATTAACATCAAGGGAAAAAATGATGTTAATCGGGTCTTGATTCGCTTGACGCTGCTG” yielded a binding signal of 4.89 z-score.
Sequence “CCGATTAACATCACCGTTCCGATTGATGTTAATCGGGTCTTGATTCGCTTGACGCTGCTG” registered a binding signal of 1.04 z-score.
Under “CCGATTAACATCACGAAATTCCCTGATGTTAATCGGGTCTTGATTCGCTTGACGCTGCTG” stands 5.1 z-score.
Take “CCGATTAACATCATACAAGGGAGTGATGTTAATCGGGTCTTGATTCGCTTGACGCTGCTG”: the binding signal was 1.09 z-score.
Turning to “CCGATTAACATCAGGGGAATGGATGATGTTAATCGGGTCTTGATTCGCTTGACGCTGCTG”, the binding signal came out at 4.59 z-score.
“CCGATTAACATCAAATAATTCCCTGATGTTAATCGGGTCTTGATTCGCTTGACGCTGCTG” registered a binding signal of 5.03 z-score.
“CCGATTAACATCAATTAGGTGGGTGATGTTAATCGGGTCTTGATTCGCTTGACGCTGCTG” displayed a binding signal of 1.64 z-score.
The sequence “CCGATTAACATCAAAAGTTTCCCTGATGTTAATCGGGTCTTGATTCGCTTGACGCTGCTG” showed a binding signal of 5.09 z-score.
Regarding “CCGATTAACATCACGGCAACCCCTGATGTTAATCGGGTCTTGATTCGCTTGACGCTGCTG”, the binding signal stood at 1.19 z-score.
Consider “CCGATTAACATCATTAATGACGGTGATGTTAATCGGGTCTTGATTCGCTTGACGCTGCTG”, for which the binding signal is 1.09 z-score.
“CCGATTAACATCAGGGGAGATTATGATGTTAATCGGGTCTTGATTCGCTTGACGCTGCTG” returned a binding signal of 4.94 z-score.
“CCGATTAACATCAGCTGAGTAGGTGATGTTAATCGGGTCTTGATTCGCTTGACGCTGCTG” gave a binding signal of 1.45 z-score.
Under “CCGATTAACATCAACCTTTCCCCTGATGTTAATCGGGTCTTGATTCGCTTGACGCTGCTG” stands 4.06 z-score; under “CCGATTAACATCAGGGGTAACACTGATGTTAATCGGGTCTTGATTCGCTTGACGCTGCTG”, 1.68 z-score.
The figure for “CCGATTAACATCAGGATATACCCTGATGTTAATCGGGTCTTGATTCGCTTGACGCTGCTG” is 1.53 z-score.
“CCGATTAACATCACCCAAAGTTTTGATGTTAATCGGGTCTTGATTCGCTTGACGCTGCTG” yielded a binding signal of 1.11 z-score.
Sequence “CCGATTAACATCACATACCCCCCTGATGTTAATCGGGTCTTGATTCGCTTGACGCTGCTG” came in with a binding signal of 3.68 z-score.

For the origin of these results see publication PMC5700166.
